Test systems include SR leukemia; RPMI-8226 leukemia; OVCAR-8 ovarian; OVCAR-5 ovarian; OVCAR-4 ovarian; SK-OV-3 ovarian; IGROV1 ovarian; OVCAR-3 ovarian; HS 578T breast; NCI/ADR-RES ovarian.
What all share (experiment): NCI-60 one-dose screen, 48 h (100 = growth as untreated, 0 = no growth, -100 = all killed)
Holding throughout (conditions): 10 µM unless noted

Each structure is given as a SMILES string. Values joined by “and” are separate entries in the source; they are usually repeats but may differ in a detail not shown here. Identical values can stand only once. About 83,000 compounds went through this panel and 20% of them were active in at least one assay; those are over-represented in the sample as a whole.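 Assay: single dose, 48 h. Readout: percent growth (0 = no net growth; negative = cell death). Active: <10.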 Active and inactive are the calls of the source.

`O=c1ccc2nc(-c3ccccn3)nn(-c3ccccc3)c-2c1`: the growth is 5.21% (active) in the assay on SR leukemia; 50.3% (inactive) with RPMI-8226 leukemia; 87.1% (inactive) in the assay with OVCAR-8 ovarian; 109% (inactive) with OVCAR-5 ovarian; 81.8% (inactive) in the assay on OVCAR-4 ovarian; 84.9% (inactive) in the assay with SK-OV-3 ovarian. Also, the growth is 87.9% (inactive) with IGROV1 ovarian, -21.9% (active) in the assay with OVCAR-3 ovarian, 93.9% (inactive) in the assay with HS 578T breast and 98% (inactive) with NCI/ADR-RES ovarian.

Regarding `COc1cc(/C=C2/C=C(c3ccc(C(C)(C)C)cc3)N(CCc3ccc(S(N)(=O)=O)cc3)C2=O)cc(OC)c1OC`, the growth in the assay on SR leukemia is 18.4% (inactive); in the assay with RPMI-8226 leukemia it was -5.19% (active); with OVCAR-8 ovarian, 57.4% (inactive); in the assay on OVCAR-5 ovarian it was 91.4% (inactive); in the assay on OVCAR-4 ovarian it was 54.7% (inactive); with SK-OV-3 ovarian, 79.9% (inactive). For the same compound, the growth in the assay with IGROV1 ovarian is 70.5% (inactive); in the assay on OVCAR-3 ovarian, 48.8% (inactive); with HS 578T breast, 69.6% (inactive); in the assay on NCI/ADR-RES ovarian, 71.8% (inactive).

For `COc1cc(-c2nc(SCCC(C)C)nc(Nc3ccc(F)cc3)c2C#N)cc(OC)c1OC`, the growth was 73.1% (inactive) with SR leukemia; 91.2% (inactive) with RPMI-8226 leukemia; 40.7% (inactive) in the assay on OVCAR-8 ovarian; 95% (inactive) with OVCAR-5 ovarian; 2.39% (active) in the assay on OVCAR-4 ovarian; 47.3% (inactive) in the assay on SK-OV-3 ovarian. Besides, the growth in the assay on IGROV1 ovarian is 69.6% (inactive); in the assay with OVCAR-3 ovarian it was 19.8% (inactive); in the assay on HS 578T breast it was 50.1% (inactive); in the assay with NCI/ADR-RES ovarian it was 77.7% (inactive).

On to `Cn1cc(-c2nc3c(F)cc4[nH]ncc4c3c3c2CCCC3)c(C(F)F)n1`, for which the growth with SR leukemia is -16.9% (active); in the assay with RPMI-8226 leukemia it was 27.7% (inactive); in the assay with OVCAR-8 ovarian, 73% (inactive); in the assay with OVCAR-5 ovarian, 71.2% (inactive); in the assay on OVCAR-4 ovarian, 100% (inactive); in the assay with SK-OV-3 ovarian, 37.2% (inactive). For the same compound, the growth is 51.8% (inactive) in the assay with IGROV1 ovarian, 84.4% (inactive) in the assay on OVCAR-3 ovarian, 40.4% (inactive) in the assay with HS 578T breast and 77.9% (inactive) in the assay with NCI/ADR-RES ovarian.

On to `NS(=O)(=O)OCC1OC(n2cnc3cncnc32)C(O)C1O` (stereo not given), for which the growth in the assay on SR leukemia is 2.84% [0.1 µM] (active) and 3.32% [0.1 µM] (active); in the assay with RPMI-8226 leukemia, 25.1% [0.1 µM] (inactive); in the assay on OVCAR-8 ovarian it was 1.63% [0.1 µM] (active) and 1.09% [0.1 µM] (active); in the assay on OVCAR-5 ovarian it was 24.4% [0.1 µM] (inactive) and 6.91% [0.1 µM] (active); in the assay with OVCAR-4 ovarian it was 14.6% [0.1 µM] (inactive) and 11.4% [0.1 µM] (inactive); with SK-OV-3 ovarian, 18.5% [0.1 µM] (inactive) and 21.6% [0.1 µM] (inactive). The growth was 18% [0.1 µM] (inactive) and 48.5% [0.1 µM] (inactive) in the assay with IGROV1 ovarian; 38.6% [0.1 µM] (inactive) and 28.1% [0.1 µM] (inactive) in the assay on OVCAR-3 ovarian; 55.8% [0.1 µM] (inactive) in the assay with HS 578T breast; -5.79% [0.1 µM] (active) and 4.02% [0.1 µM] (active) with NCI/ADR-RES ovarian.

Consider `COc1ccc(-c2c[nH]c(C(=O)O)c2-c2cc(OC)c(OC)c(OC)c2)cc1`, for which the growth is 18.7% (inactive) in the assay with SR leukemia; 36% (inactive) in the assay on RPMI-8226 leukemia; 51.4% (inactive) with OVCAR-8 ovarian; 80.6% (inactive) with OVCAR-5 ovarian; 49.9% (inactive) with OVCAR-4 ovarian; 53.2% (inactive) in the assay on SK-OV-3 ovarian. The growth in the assay with IGROV1 ovarian was 54.8% (inactive); in the assay on OVCAR-3 ovarian, -2.04% (active); in the assay on HS 578T breast, 9.64% (active); with NCI/ADR-RES ovarian, 24.2% (inactive).

With `COc1ccc(/C=N\Nc2nc(SCC(C)C)nc(-c3ccc(OC)cc3)c2C#N)cc1`, the growth is 50.3% (inactive) in the assay with SR leukemia; 54.6% (inactive) with RPMI-8226 leukemia; 39.2% (inactive) with OVCAR-8 ovarian; 55.5% (inactive) in the assay on OVCAR-5 ovarian; -60.3% (active) in the assay with OVCAR-4 ovarian; -16.6% (active) with SK-OV-3 ovarian. For the same compound, the growth in the assay with IGROV1 ovarian was -16.3% (active); with OVCAR-3 ovarian it was 9.64% (active); in the assay on HS 578T breast it was 8.52% (active); in the assay on NCI/ADR-RES ovarian, 42.2% (inactive).

Consider `CC1=C2[C@@H](CC1)[C@]1(C)O[C@@](C(C)C)(C[C@H]1OC(=O)CO)[C@H]2OC(=O)C1CC1c1ccccc1` (stereo not given in full), for which the growth in the assay with SR leukemia was 82% (inactive); with RPMI-8226 leukemia, 88.8% (inactive); in the assay with OVCAR-8 ovarian, 65.6% (inactive); in the assay on OVCAR-5 ovarian, 78.2% (inactive); in the assay with OVCAR-4 ovarian it was 102% (inactive); in the assay with SK-OV-3 ovarian, 108% (inactive). For the same compound, the growth was 87.5% (inactive) in the assay on IGROV1 ovarian, 96.5% (inactive) in the assay on OVCAR-3 ovarian, -2.94% (active) with HS 578T breast and 69% (inactive) in the assay on NCI/ADR-RES ovarian.

For the compound `FC(F)(F)Sc1ccc(/C=C/c2cc(/C=C/c3ccc(SC(F)(F)F)cc3)n(-c3ccccc3)n2)cc1`, the growth with SR leukemia was 91.4% (inactive); in the assay with RPMI-8226 leukemia, 93.9% (inactive); with OVCAR-8 ovarian, 95.1% (inactive); with OVCAR-5 ovarian, 110% (inactive); with OVCAR-4 ovarian it was 92.3% (inactive); in the assay with SK-OV-3 ovarian, 88.1% (inactive). Besides, the growth in the assay with IGROV1 ovarian is 99.9% (inactive); with OVCAR-3 ovarian, 95.5% (inactive); in the assay on HS 578T breast it was 98.8% (inactive); with NCI/ADR-RES ovarian, 98.5% (inactive).

With `COc1cc(NS(=O)(=O)C(C)C)cc(-c2cc(-c3ccc(N4CCNCC4)cc3)cnc2N)c1`, the growth in the assay on SR leukemia was 54.1% (inactive); in the assay with RPMI-8226 leukemia it was 80% (inactive); with OVCAR-8 ovarian it was 96.6% (inactive); with OVCAR-5 ovarian, 73.2% (inactive); in the assay on OVCAR-4 ovarian, 95.9% (inactive); with SK-OV-3 ovarian it was 96.9% (inactive). The growth in the assay with IGROV1 ovarian was 36.9% (inactive); in the assay on OVCAR-3 ovarian it was 90.8% (inactive); in the assay with HS 578T breast, 65.4% (inactive); in the assay with NCI/ADR-RES ovarian, 111% (inactive).

For `COc1ccc(/C=C2\COc3ccc(O)c(O)c3C2=O)c(OC)c1OC`, the growth in the assay with SR leukemia is 9.47% (active); in the assay on RPMI-8226 leukemia, -23.6% (active); with OVCAR-8 ovarian, 8.41% (active); with OVCAR-5 ovarian, 36.2% (inactive); in the assay on OVCAR-4 ovarian, 27.8% (inactive); in the assay on SK-OV-3 ovarian, 67% (inactive). Besides, the growth in the assay with IGROV1 ovarian was 16.9% (inactive); with OVCAR-3 ovarian, 9.03% (active); in the assay with HS 578T breast, 27.9% (inactive); in the assay on NCI/ADR-RES ovarian, 27% (inactive).

As to `Clc1nccc2c(-c3csc(-c4c[nH]c5ccc(Br)cc45)n3)c[nH]c12`, the growth in the assay with SR leukemia is 6.34% (active); with RPMI-8226 leukemia it was 44.9% (inactive); with OVCAR-8 ovarian it was 33.4% (inactive); with OVCAR-5 ovarian, 60.1% (inactive); in the assay with OVCAR-4 ovarian, 48.2% (inactive); in the assay with SK-OV-3 ovarian, 27% (inactive). Moreover, the growth with IGROV1 ovarian was 44.3% (inactive); in the assay on OVCAR-3 ovarian, 62.5% (inactive); with HS 578T breast it was 30.7% (inactive); in the assay on NCI/ADR-RES ovarian, 31.3% (inactive).

The values above are taken from PubChem BioAssay (NCI).
